# PubChem BioAssay AID1159580 (chemical genetic matrix, 2015)
# “And” between values parts separate entries of the source, which are not always exact repeats. Equal values may be shown once. In all, about 5,500 compounds went through this assay and about 2,000 (36%) were called active. About 18% were inconclusive and are not listed. The list shows a part of the results. A number with no mark means an inactive call. No stated cut-off is given here; in the data, active means normalized growth mostly below about 0.91 (no sharp cut-off); inconclusive means no clear call, values can overlap the other calls; inactive means mostly above about 0.92.
# Experiment: chemical genetic growth profiling, strain panel (AID 1159580);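 further: tested at 20 µM; growth read once vehicle control cultures reached saturation at 30 °C; 1 = growth at the plate median or of vehicle wells; lower values mean less growth of the strain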
# Settings: S. cerevisiae deletion strains, growth OD
# [1] = locus YHR030C, strain SLT2, hits give low values
# [2] = locus YHR079C, strain IRE1, hits give low values
# [3] = locus YJL095W, strain BCK1, hits give low values
# [4] = locus YJR066W, strain TOR1, hits give low values
# [5] = locus YLR113W, strain HOG1, hits give low values
# [6] = locus YNL183C, strain NPR1, hits give low values
# [7] = locus YOR231W, strain MKK1, hits give low values
# [8] = locus YPL256C, strain CLN2, hits give low values
smiles,measurement,setting,value
CC(=O)Oc1cc(C)c2c(c1C=O)Oc1c(c(C)c(OC(C)=O)c3c1C(OC(C)=O)OC3=O)OC2=O (stereo unspecified),normalized growth,[1],0.877
same,normalized growth,[2],0.883
same,normalized growth,[3],0.905
same,normalized growth,[4],0.857
same,normalized growth,[5],0.821 (active)
same,normalized growth,[6],0.853
same,normalized growth,[7],0.876
same,normalized growth,[8],0.829
COc1cc(C)c2c(c1C=O)Oc1c(c(C)c(O)c3c1C(O)OC3=O)OC2=O (stereo unspecified),normalized growth,"locus YAL013W, strain DEP1, hits give low values",1
same,normalized growth,"locus YAL021C, strain ccr4, hits give low values",1.01
same,normalized growth,"locus YAL026C, strain drs2, hits give low values",1.02
same,normalized growth,"locus YAL030W, strain snc1, hits give low values",1.02
same,normalized growth,"locus YBL061C, strain skt5, hits give low values",1.02
same,normalized growth,"locus YBR009C, strain hhf1, hits give low values",1.03
same,normalized growth,"locus YBR021W, strain FUR4, hits give low values",1.01
same,normalized growth,"locus YBR023C, strain chs3, hits give low values",1.05
same,normalized growth,"locus YBR171W, strain sec66, hits give low values",1.02
same,normalized growth,"locus YBR229C, strain ROT2, hits give low values",0.949
same,normalized growth,"locus YBR231C, strain swc5, hits give low values",1.01
same,normalized growth,"locus YBR279W, strain paf1, hits give low values",1.01
same,normalized growth,"locus YCL011C, strain gbp2, hits give low values",1.03
same,normalized growth,"locus YCL016C, strain dcc1, hits give low values",1.03
same,normalized growth,"locus YCL029C, strain bik1, hits give low values",0.984
same,normalized growth,"locus YCL061C, strain MRC1, hits give low values",1.02
same,normalized growth,"locus YCL069W, strain vba3, hits give low values",1.01
same,normalized growth,"locus YCR088W, strain abp1, hits give low values",1.01
same,normalized growth,"locus YDL005C, strain med2, hits give low values",0.946
same,normalized growth,"locus YDL035C, strain GPR1, hits give low values",0.965
same,normalized growth,"locus YDL040C, strain nat1, hits give low values",1.01
same,normalized growth,"locus YDL074C, strain BRE1, hits give low values",0.959
same,normalized growth,"locus YDL101C, strain DUN1, hits give low values",0.99
same,normalized growth,"locus YDL185W, strain tfp1, hits give low values",0.972
same,normalized growth,"locus YDL192W, strain arf1, hits give low values",0.984
same,normalized growth,"locus YDR001C, strain nth1, hits give low values",1.01
same,normalized growth,"locus YDR069C, strain doa4, hits give low values",1
same,normalized growth,"locus YDR101C, strain arx1, hits give low values",0.981
same,normalized growth,"locus YDR137W, strain rgp1, hits give low values",1.06
same,normalized growth,"locus YDR150W, strain NUM1, hits give low values",0.994
same,normalized growth,"locus YDR159W, strain sac3, hits give low values",1.02
same,normalized growth,"locus YDR162C, strain NBP2, hits give low values",0.941
same,normalized growth,"locus YDR195W, strain ref2",0.924
same,normalized growth,"locus YDR297W, strain sur2, hits give low values",1.01
same,normalized growth,"locus YDR318W, strain mcm21, hits give low values",1
same,normalized growth,"locus YDR334W, strain swr1, hits give low values",1
same,normalized growth,"locus YDR335W, strain msn5, hits give low values",1.01
same,normalized growth,"locus YDR388W, hits give low values",0.997
same,normalized growth,"locus YDR392W, strain spt3, hits give low values",1
same,normalized growth,"locus YDR502C, strain sam2, hits give low values",1.04
same,normalized growth,"locus YEL003W, strain gim4, hits give low values",1.02
same,normalized growth,"locus YEL037C, strain rad23, hits give low values",1.02
same,normalized growth,"locus YEL061C, strain CIN8 (second series), hits give low values",1
same,normalized growth,"locus YEL061C, strain CIN8, hits give low values",0.974
same,normalized growth,"locus YER015W, strain faa2, hits give low values",1.01
same,normalized growth,"locus YER016W, strain bim1, hits give low values",1.02
same,normalized growth,"locus YER110C, hits give low values",0.981
same,normalized growth,"locus YER111C, strain swi4, hits give low values",1.01
same,normalized growth,"locus YER155C, strain BEM2 (second series), hits give low values",1.02
same,normalized growth,"locus YER155C, strain BEM2, hits give low values",0.995
same,normalized growth,"locus YER167W, strain BCK2, hits give low values",0.986
same,normalized growth,"locus YFR010W, strain ubp6, hits give low values",1.02
same,normalized growth,"locus YGL078C, strain dbp3, hits give low values",1.02
same,normalized growth,"locus YGL086W, strain mad1, hits give low values",1.01
same,normalized growth,"locus YGL167C, strain pmr1, hits give low values",1.01
same,normalized growth,"locus YGL173C, strain kem1, hits give low values",1.03
same,normalized growth,"locus YGL227W, strain vid30, hits give low values",1.02
same,normalized growth,"locus YGL240W, strain doc1, hits give low values",1.08
same,normalized growth,"locus YGL248W, strain PDE1, hits give low values",1.02
same,normalized growth,"locus YGL253W, strain hxk2, hits give low values",1.02
same,normalized growth,"locus YGR135W, strain pre9, hits give low values",1.06
same,normalized growth,"locus YGR252W, strain gcn5, hits give low values",1.05
same,normalized growth,"locus YHR013C, strain ard1, hits give low values",1.05
same,normalized growth,"locus YHR027C, strain rpn1, hits give low values",1.01
same,normalized growth,[1],0.992 and 0.99
same,normalized growth,"locus YHR079C, strain IRE1 (second series), hits give low values",0.991
same,normalized growth,[2],0.994
same,normalized growth,"locus YHR094C, strain hxt1, hits give low values",0.982
same,normalized growth,"locus YHR129C, strain ARP1, hits give low values",0.984
same,normalized growth,"locus YHR142W, strain chs7, hits give low values",1.05
same,normalized growth,"locus YHR200W, strain rpn10, hits give low values",0.999
same,normalized growth,"locus YIL066C, strain RNR3, hits give low values",0.97
same,normalized growth,"locus YIL073C, strain SPO22, hits give low values",1.06
same,normalized growth,"locus YIL125W, strain kgd1, hits give low values",0.984
same,normalized growth,"locus YIR030C, strain dcg1, hits give low values",0.982
same,normalized growth,"locus YJL092W, strain hpr5, hits give low values",1.01
same,normalized growth,"locus YJL095W, strain BCK1 (second series), hits give low values",1.02
same,normalized growth,[3],1.08 and 0.976
same,normalized growth,"locus YJL115W, strain asf1, hits give low values",1
same,normalized growth,"locus YJL129C, strain trk1, hits give low values",1.03
same,normalized growth,"locus YJL134W, strain LCB3, hits give low values",0.986
same,normalized growth,"locus YJL154C, strain vps35, hits give low values",1.02
same,normalized growth,"locus YJL164C, strain tpk1, hits give low values",1.03
same,normalized growth,"locus YJL166W, strain qcr8, hits give low values",1.03
same,normalized growth,"locus YJL168C, strain set2, hits give low values",0.993
same,normalized growth,"locus YJL187C, strain SWE1 (second series), hits give low values",0.988
same,normalized growth,"locus YJL187C, strain SWE1, hits give low values",1.02
same,normalized growth,[4],0.919
same,normalized growth,"locus YKL009W, strain mrt4, hits give low values",0.948
same,normalized growth,"locus YKL068W, hits give low values",0.983
same,normalized growth,"locus YKL085W, strain MDH1 (second series), hits give low values",0.968
same,normalized growth,"locus YKL085W, strain MDH1, hits give low values",0.968
same,normalized growth,"locus YKL160W, strain elf1, hits give low values",1.03
same,normalized growth,"locus YKL190W, strain CNB1, hits give low values",0.989
same,normalized growth,"locus YKR001C, strain vps1, hits give low values",0.991
same,normalized growth,"locus YKR026C, strain gcn3, hits give low values",1.01
same,normalized growth,"locus YKR091W, strain srl3, hits give low values",1.01
same,normalized growth,"locus YLL001W, strain dnm1, hits give low values",1.01
same,normalized growth,"locus YLL026W, hits give low values",1.02
same,normalized growth,"locus YLL041C, strain sdh2, hits give low values",1.01
same,normalized growth,"locus YLR027C, strain aat2, hits give low values",1
same,normalized growth,"locus YLR039C, strain RIC1, hits give low values",1.01
same,normalized growth,"locus YLR058C, strain SHM2, hits give low values",0.966
same,normalized growth,"locus YLR102C, strain apc9, hits give low values",0.986
same,normalized growth,[5],0.956
same,normalized growth,"locus YLR221C, strain rsa3, hits give low values",1.03
same,normalized growth,"locus YLR258W, strain gsy2, hits give low values",1.03
same,normalized growth,"locus YLR262C, strain YPT6 (second series), hits give low values",1.06
same,normalized growth,"locus YLR268W, strain sec22, hits give low values",0.975
same,normalized growth,"locus YLR320W, strain mms22, hits give low values",1.06
same,normalized growth,"locus YLR330W, strain CHS5, hits give low values",0.983
same,normalized growth,"locus YLR342W, strain FKS1 (second series), hits give low values",0.99
same,normalized growth,"locus YLR342W, strain FKS1, hits give low values",1.03
same,normalized growth,"locus YLR357W, strain rsc2, hits give low values",0.997
same,normalized growth,"locus YLR370C, strain arc18, hits give low values",1.02
same,normalized growth,"locus YLR371W, strain rom2, hits give low values",0.972
same,normalized growth,"locus YLR384C, strain iki3, hits give low values",1.01
same,normalized growth,"locus YLR418C, strain cdc73, hits give low values",1.05
same,normalized growth,"locus YML016C, strain PPZ1, hits give low values",0.985
same,normalized growth,"locus YML032C, strain rad52, hits give low values",0.985
same,normalized growth,"locus YML120C, strain ndi1, hits give low values",1.02
same,normalized growth,"locus YML124C, strain tub3, hits give low values",0.996
same,normalized growth,"locus YMR058W, strain fet3, hits give low values",0.996
same,normalized growth,"locus YMR078C, strain ctf18, hits give low values",0.995
same,normalized growth,"locus YMR125W, strain sto1, hits give low values",0.999
same,normalized growth,"locus YMR129W, hits give low values",1.01
same,normalized growth,"locus YMR205C, strain PFK2, hits give low values",1.03
same,normalized growth,"locus YMR223W, strain ubp8, hits give low values",1
same,normalized growth,"locus YMR231W, strain pep5, hits give low values",1.02
same,normalized growth,"locus YMR307W, strain GAS1, hits give low values",0.922
same,normalized growth,"locus YNL067W, strain RPL9B, hits give low values",1
same,normalized growth,"locus YNL071W, strain lat1, hits give low values",1.02
same,normalized growth,"locus YNL128W, strain TEP1, hits give low values",0.918
same,normalized growth,[6],0.935
same,normalized growth,"locus YNL209W, strain ssb2, hits give low values",1
same,normalized growth,"locus YNL233W, strain BNI4, hits give low values",1.02
same,normalized growth,"locus YNL248C, strain rpa49, hits give low values",1.05
same,normalized growth,"locus YNL250W, strain rad50, hits give low values",0.984
same,normalized growth,"locus YNL271C, strain bni1, hits give low values",0.989
same,normalized growth,"locus YNL298W, strain CLA4, hits give low values",0.987
same,normalized growth,"locus YNL307C, strain MCK1, hits give low values",1
same,normalized growth,"locus YNL322C, strain KRE1 (second series), hits give low values",1.01
same,normalized growth,"locus YNR049C, strain mso1, hits give low values",1.02
same,normalized growth,"locus YNR052C, strain pop2, hits give low values",1.02
same,normalized growth,"locus YOL012C, strain htz1",0.777
same,normalized growth,"locus YOL147C, strain pex11, hits give low values",0.991
same,normalized growth,"locus YOR001W, strain rrp6, hits give low values",1.03
same,normalized growth,"locus YOR061W, strain CKA2, hits give low values",0.952
same,normalized growth,"locus YOR069W, strain VPS5, hits give low values",0.992
same,normalized growth,"locus YOR070C, strain gyp1, hits give low values",1.01
same,normalized growth,"locus YOR080W, strain dia2, hits give low values",1.02
same,normalized growth,"locus YOR083W, strain WHI5, hits give low values",1.03
same,normalized growth,"locus YOR106W, strain vam3, hits give low values",1.03
same,normalized growth,"locus YOR136W, strain idh2, hits give low values",0.987
same,normalized growth,"locus YOR144C, strain elg1, hits give low values",0.99
same,normalized growth,"locus YOR184W, strain ser1, hits give low values",0.959
same,normalized growth,[7],0.975
same,normalized growth,"locus YOR265W, strain rbl2, hits give low values",1.01
same,normalized growth,"locus YOR270C, strain vph1, hits give low values",1.15
same,normalized growth,"locus YOR290C, strain snf2, hits give low values",1.01
same,normalized growth,"locus YOR316C, strain cot1, hits give low values",1
same,normalized growth,"locus YPL051W, strain arl3, hits give low values",1.04
same,normalized growth,"locus YPL055C, strain LGE1, hits give low values",0.899
same,normalized growth,"locus YPL078C, strain atp4, hits give low values",1.03
same,normalized growth,"locus YPL106C, strain sse1, hits give low values",1.02
same,normalized growth,"locus YPL240C, strain hsp82, hits give low values",1.01
same,normalized growth,"locus YPL241C, strain CIN2, hits give low values",0.995
same,normalized growth,[8],0.974
same,normalized growth,"locus YPR119W, strain clb2, hits give low values",1
same,normalized growth,"locus YPR141C, strain kar3, hits give low values",0.979
same,normalized growth,"locus YPR163C, strain tif3, hits give low values",1
same,normalized growth,"locus YPR167C, strain met16, hits give low values",1.02
same,normalized growth,"strain wtn01, hits give low values",0.976
